Experimental findings from PubChem BioAssay AID1851 (National Center for Advancing Translational Sciences (NCATS), 2009) are described below.

Structures are written as SMILES. In all, about 16,000 compounds went through this assay and about 2,600 (16%) were called active. Roughly 20% stayed inconclusive and do not appear here. Not all results are given here. Unmarked numbers belong to inactive results. Calls come from the whole dose curve; as a rule, active = well fitted curve in the direction sought with a large enough effect; inconclusive = small, poorly fitted or top-dose-only effect, or effect the other way; inactive = no such curve, though single readings can be large or run the other way.
% is set by controls: 0 for no effect and ±100 for the full control effect.

In this test the target is Cytochrome P450 2D6 (Homo sapiens) (UniProt P10635). The test is described as follows: Cytochrome panel assay with activity outcomes. The following applies: recombinant CYP, pro-luciferin dealkylation, luminescence, p450-cyp2d6; series mostly up to 57.1 µM; activity, negative = inhibition: at the top concentration.
Sequence of Cytochrome P450 2D6 (Homo sapiens) (P10635 whole entry, looked up): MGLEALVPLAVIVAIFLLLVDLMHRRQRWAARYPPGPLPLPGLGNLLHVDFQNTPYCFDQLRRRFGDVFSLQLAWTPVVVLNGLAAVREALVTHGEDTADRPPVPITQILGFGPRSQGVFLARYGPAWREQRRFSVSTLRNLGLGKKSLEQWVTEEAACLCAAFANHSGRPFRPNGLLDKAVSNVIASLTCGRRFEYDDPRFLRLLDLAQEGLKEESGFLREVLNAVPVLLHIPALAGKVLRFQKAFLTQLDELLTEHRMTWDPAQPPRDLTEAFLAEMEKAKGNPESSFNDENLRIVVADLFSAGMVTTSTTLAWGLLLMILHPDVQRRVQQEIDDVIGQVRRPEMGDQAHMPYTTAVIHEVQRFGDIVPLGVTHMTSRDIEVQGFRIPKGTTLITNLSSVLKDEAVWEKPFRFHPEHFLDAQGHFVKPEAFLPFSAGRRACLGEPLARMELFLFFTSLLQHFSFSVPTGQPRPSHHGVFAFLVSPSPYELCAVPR
`N=C(N)C(N=Nc1ccccc1)C(=N)N` (stereo unspecified): the activity, negative = inhibition is -0.561% [at 11.4 µM].

As for `Cc1ccccc1-n1c(=O)cc(N2CC(C)OC(C)C2)[nH]c1=O` (stereo unspecified), the “activity, negative = inhibition” value is -2.9%.

With `CN(C)Cc1ccccc1-c1nc(NC2CC2)c2ccccc2n1`, the concentration at half-maximal activity (AC50) was 3.98 µM (active).

In the case of `COc1ccc(C2=NOC(C(=O)NCc3ccco3)C2)cc1OC` (stereo unspecified), the “activity, negative = inhibition” value was -6.05%. As to `COc1c(N2CCN(C(=S)Nc3ccc(F)cc3)C(C)C2)c(F)cc2c(=O)c(C(=O)O)cn(C3CC3)c12` (stereo unspecified), the “activity, negative = inhibition” value is -2.42%.

Consider `CSc1nc(C)cc(SC(C(C)=O)C(=O)Nc2ccccc2)n1` (stereo unspecified), for which the “activity, negative = inhibition” value is -8.06%.

`c1csc(CNc2ncncc2-c2ccc3c(c2)OCO3)c1`: the concentration at half-maximal activity (AC50) is 10 µM (active).

Consider `CCC1OC23CCCCC2C(C#N)(C(=N)O3)C1(C#N)C#N` (stereo unspecified), for which the “activity, negative = inhibition” value was 8.79%.

`Cc1cnc(CNc2ncncc2-c2cccc(C#N)c2)cn1`: the “activity, negative = inhibition” value was -10.4%.

Take `CC(=O)Nc1ccc(OCC(O)Cn2c3ccccc3c3ccccc32)c(C)c1` (stereo unspecified): the AC50 is 14.1 µM (active).

For `CC(=O)N1CCC2(CC1)CCN(C(c1ccccc1)c1ccccc1)CC2`, the AC50 was 7.94 µM (active).

`COc1cccc(/C=N/NC(=O)C(=O)NCc2cccnc2)c1`: the “activity, negative = inhibition” value is 21.5%.

Take `CCOC(=O)c1cnn(-c2nc(-c3cccc(F)c3)cs2)c1C(F)(F)F`: the “activity, negative = inhibition” value is -12.3%.

For the molecule `O=C(NNC(=O)C1CC(c2cccnc2)=NO1)Nc1cccc(F)c1` (stereo unspecified), the “activity, negative = inhibition” value is -21.5%.

In the case of `COc1ccc(NC(=O)COC(=O)Cn2c(C)nc3ccccc32)cc1OC`, the “activity, negative = inhibition” value was 16.2%.

Consider `Cc1nc(N2CCOCC2)nc(N2CCN(c3ccccc3)CC2)c1[N+](=O)[O-]`, for which the “activity, negative = inhibition” value was -19.2%.

Regarding `CCN(CC)CCNC(=O)c1ccc(Cl)c(S(=O)(=O)Nc2ccccc2OC)c1`, the “activity, negative = inhibition” value was -21.3%.

Take `COc1cc(C(=O)NCCC(C)C)c([N+](=O)[O-])cc1OC`: the “activity, negative = inhibition” value was 11.9%.

For the molecule `Cc1cc(C)c(-c2cc([C@H](C)O/N=C\[C@@H](C)[C@H](OCc3ccccc3)C(C)C)on2)c(C)c1`, the activity, negative = inhibition is -7.16% [at 11.4 µM].

`Cc1cc(Cl)ccc1OCC(=O)NCc1ccncc1`: the concentration at half-maximal activity (AC50) was 2.82 µM (active).

Regarding `O=C1Nc2ccc(F)cc2C12SCCS2`, the “activity, negative = inhibition” value is -4.91%.

Consider `C[N+]1(C)CCC(OC(=O)C(c2ccccc2)c2ccccc2)CC1`, for which the “activity, negative = inhibition” value is -11.7%.

Turning to `COc1cc2c(cc1OC)-c1cc(NCc3ccccn3)nc(=O)n1CC2`, the “activity, negative = inhibition” value was -23.8%.

In the case of `CN(C)Cc1ccccc1-c1cncnc1NCc1cccs1`, the AC50 was 12.6 µM (active).

As for `Cc1cc(C)c2c(-n3cccc3)n[nH]c2n1`, the half-maximal activity concentration (AC50) was 25.1 µM (active).

On to `CS[C@@H](CC(=O)O)C(=O)O`, for which the activity, negative = inhibition is -10.1% [at 11.4 µM].

In the case of `O=C(COc1ccc([N+](=O)[O-])cc1)NN=C1CCCC1`, the “activity, negative = inhibition” value is -17.7%.

As for `O=C(Nc1ncc(Cc2cccc(Cl)c2)s1)C1=NCCN1`, the “activity, negative = inhibition” value is -16.7%.

As to `CN(C)[C@H]1C(=O)C(C(=O)NCN2CCCC2)=C(O)[C@]2(O)C(=O)C3=C(O)c4c(O)cccc4[C@](C)(O)[C@H]3C[C@H]12`, the activity, negative = inhibition was -10.6% [at 11.4 µM].

As to `CSc1nsc(/C=C/Nc2ccc(Cl)cc2)c1C#N`, the “activity, negative = inhibition” value is -20.6%.

Turning to `CCOC(=O)CCN1C(=O)[C@H]2[C@H]3[C@H](O)[C@H](O)C/C(=N/OC/C=C(\C)CCC=C(C)C)[C@@H]3CC[C@@H]2C1=O`, the activity, negative = inhibition was 0.883% [at 11.4 µM].

Take `COc1ccccc1CNc1ccnc(-c2ccc(N(C)C)cc2)n1`: the concentration at half-maximal activity (AC50) is 0.501 µM (active).

Take `COc1ccc(-c2nc(N)c3ncn([C@H]4O[C@@H](CO)[C@@H](O)[C@@H]4O)c3n2)cc1`: the activity, negative = inhibition was 1.32% [at 11.4 µM].

In the case of `Cc1ccc(NC(=O)CN2CCC(NC(=O)Cc3ccccc3)CC2)cc1C`, the “activity, negative = inhibition” value is -27.2%.

By AC50 is commonly meant the midpoint of the concentration-response curve, whichever way the signal moves.

Regarding `C=CCN(CC=C)C(=S)Nc1ccccc1`, the “activity, negative = inhibition” value was -8.91%.

`COc1cccc(-c2nccc(N(C)Cc3ccco3)n2)c1`: the half-maximal activity concentration (AC50) is 1.26 µM (active).

As to `C#CCCCO/N=C1/C[C@@H](O)[C@@H](O)[C@@H]2[C@H]3C(=O)N(c4ccc(F)cc4F)C(=O)[C@@H]3CC[C@@H]12`, the activity, negative = inhibition was 8.28% [at 11.4 µM].

For the molecule `O=C(O)CCC(O)=C1S(=O)(=O)OCCOS1(=O)=O`, the activity, negative = inhibition is -8.4% [at 11.4 µM].

With `COc1ccccc1N(CC(=O)NCC1CCCO1)C(=O)CNS(=O)(=O)c1ccc(C)cc1` (stereo unspecified), the “activity, negative = inhibition” value was -4.47%.

Turning to `O=C(O)c1cc2c(cc1S(=O)(=O)O)[C@H]1[C@@H]([C@H]3[C@H]2[C@@]2(Cl)C(Cl)=C(Cl)[C@]3(Cl)C2(Cl)Cl)[C@]2(Cl)C(Cl)=C(Cl)[C@@]1(Cl)C2(Cl)Cl`, the “activity, negative = inhibition” value was -3.51% [at 11.4 µM].

For the molecule `CCCCCCCC/C=C\CCCCCCCC(=O)NCc1ccc(O)c(OC)c1`, the AC50 is 3.16 µM (active).

Turning to `COC(=O)[C@H](CCSC)NC(=O)C/C=C\[C@@H](C)CO`, the activity, negative = inhibition was 4.64% [at 11.4 µM].

Regarding `CC(C)(C)C(=O)NC(c1ccc(Cl)cc1)[C@]1(C)C[C@H]1C1CCCCC1` (stereo partly specified), the “activity, negative = inhibition” value was -1.59%.

`CN(C)C(=O)Oc1cccc([N+](C)(C)C)c1`: the “activity, negative = inhibition” value was 3.32%.

Take `CC(=O)Nc1ccc(Nc2ncc([N+](=O)[O-])c(Nc3ccc(NC(C)=O)cc3)n2)cc1`: the “activity, negative = inhibition” value was -4.74%.

Turning to `OC[C@H]1O[C@H](n2cnc3c(NC4CCCC4)nc(Cl)nc32)[C@@H](O)[C@@H]1O`, the “activity, negative = inhibition” value is 6.94%.

For `COc1cccc(OCc2nnc(SCC(=O)NCc3ccco3)n2C)c1`, the “activity, negative = inhibition” value was -15%.

On to `Cc1cnn(-c2cc(N/N=C/c3ccccc3)ncn2)c1`, for which the “activity, negative = inhibition” value was 6.87%.

Turning to `CC(C)CN1CCCC2(CCN(C(=O)c3cccn3C)CC2)C1`, the “activity, negative = inhibition” value is -12%.

Take `CO[C@@H]1COC(=O)C/C=C\[C@H](C)[C@H](OC)COC(=O)[C@H]2CCCN2C(=O)C/C=C\[C@H]1C`: the activity, negative = inhibition is 6.57% [at 11.4 µM].

In the case of `CCOC(=O)CSc1nc2c(cnn2-c2ccc(C)cc2)c(=O)[nH]1`, the “activity, negative = inhibition” value was 7.23%.
